# Measured values from PubChem BioAssay (NCATS).
# Results filed as inconclusive are left out. A call without a number means that no potency is given here. Calls of active or inactive are those of the source. Unless noted, calls come from the whole dose curve; as a rule, active = well fitted curve in the direction sought with a large enough effect; inconclusive = small, poorly fitted or top-dose-only effect, or another doubt; inactive = no such curve, though single readings can be large; an effect the other way counts as inactive or inconclusive.
# How the values were obtained:
# [1] = molecular target: Rap guanine nucleotide exchange factor 3 (Homo sapiens) (UniProt O95398); test: Confirmatory qHTS for agonist of cAMP-regulated guanine nucleotide exchange factor 3 (EPAC1) (AID 1645881);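 note: EPAC1 catalysed release of BODIPY-GDP from Rap1B seen as fluorescence loss; nearly all actives have a fitted effect of over 75% in size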
# Rap guanine nucleotide exchange factor 3 (Homo sapiens), sequence (O95398 whole entry, looked up): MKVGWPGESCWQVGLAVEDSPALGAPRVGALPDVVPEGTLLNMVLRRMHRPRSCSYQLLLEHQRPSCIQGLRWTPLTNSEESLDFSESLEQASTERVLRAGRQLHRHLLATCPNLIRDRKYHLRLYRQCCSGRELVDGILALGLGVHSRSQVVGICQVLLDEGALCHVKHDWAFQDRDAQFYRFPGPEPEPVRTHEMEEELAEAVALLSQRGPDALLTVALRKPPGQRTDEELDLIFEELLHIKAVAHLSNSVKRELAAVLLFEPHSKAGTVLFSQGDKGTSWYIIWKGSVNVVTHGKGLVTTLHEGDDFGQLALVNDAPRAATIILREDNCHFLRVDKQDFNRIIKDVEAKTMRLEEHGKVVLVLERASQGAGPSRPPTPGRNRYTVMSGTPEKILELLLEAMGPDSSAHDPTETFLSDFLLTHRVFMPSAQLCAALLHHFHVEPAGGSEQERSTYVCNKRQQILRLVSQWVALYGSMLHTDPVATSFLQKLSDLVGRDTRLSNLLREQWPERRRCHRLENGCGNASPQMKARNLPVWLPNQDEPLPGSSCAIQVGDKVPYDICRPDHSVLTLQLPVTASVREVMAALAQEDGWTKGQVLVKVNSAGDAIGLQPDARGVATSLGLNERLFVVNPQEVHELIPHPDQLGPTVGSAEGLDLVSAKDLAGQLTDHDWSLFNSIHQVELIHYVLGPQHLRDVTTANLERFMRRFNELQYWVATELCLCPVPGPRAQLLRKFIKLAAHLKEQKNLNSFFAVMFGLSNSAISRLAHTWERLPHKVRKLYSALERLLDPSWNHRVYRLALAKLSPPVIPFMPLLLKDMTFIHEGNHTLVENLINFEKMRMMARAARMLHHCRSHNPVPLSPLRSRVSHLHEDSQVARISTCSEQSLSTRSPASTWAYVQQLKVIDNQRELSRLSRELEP
# [2] = molecular target: Luciferin 4-monooxygenase (Photinus pyralis) (UniProt P08659); test: Biochemical firefly luciferase enzyme assay for NPC (AID 624030);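 note: purified P. pyralis luciferase at 10 nM with luciferin and ATP substrate; nearly all actives have a fitted effect of over 70% in size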
# Luciferin 4-monooxygenase (Photinus pyralis), sequence (P08659 whole entry, looked up): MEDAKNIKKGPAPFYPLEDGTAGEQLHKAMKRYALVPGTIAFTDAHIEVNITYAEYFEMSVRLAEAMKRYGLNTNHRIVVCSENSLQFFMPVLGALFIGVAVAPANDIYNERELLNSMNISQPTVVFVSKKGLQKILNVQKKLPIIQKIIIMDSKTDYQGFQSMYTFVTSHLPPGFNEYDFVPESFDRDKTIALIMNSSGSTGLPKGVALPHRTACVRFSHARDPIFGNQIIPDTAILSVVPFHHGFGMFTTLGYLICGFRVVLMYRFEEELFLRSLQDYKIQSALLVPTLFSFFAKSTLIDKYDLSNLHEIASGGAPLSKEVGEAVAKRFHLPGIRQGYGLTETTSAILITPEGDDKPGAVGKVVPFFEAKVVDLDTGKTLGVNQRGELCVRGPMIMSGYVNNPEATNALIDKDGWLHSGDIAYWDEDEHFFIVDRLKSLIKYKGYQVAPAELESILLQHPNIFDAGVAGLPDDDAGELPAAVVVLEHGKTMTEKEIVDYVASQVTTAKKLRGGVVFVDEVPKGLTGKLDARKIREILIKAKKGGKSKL
# Outline: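 Counter-screen for direct inhibition of the luciferase enzyme by approved-drug library compounds, run at 10 nM enzyme in 50 mM Tris acetate (final). Luminescence was read within 5 min of enzyme-buffer addition and normalized to PTC124 versus DMSO (0%).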
# [3] = S16 Schwann cell viability assay (CellTiter-Glo assay) (AID 624031);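 note: cellular ATP luminescence as a viability measure; nearly all actives have a fitted effect of over 70% in size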
# Outline: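 Untransfected S16 rat Schwann cells; compound 24 h, 37 °C/5% CO2; CellTiter-Glo ATP luminescence. % activity vs no-cell wells and DMSO controls (0%); concentration-effect curves classed by r2, response magnitude, activity.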
# [4] = S16 Schwann cell PMP22 intronic element beta-lactamase assay (AID 624044; calls by dose curve; note: nearly all actives have a fitted effect of over 15% in size)
# Outline: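 Rat S16 Schwann cells with beta-Lac driven by a PMP22 intronic element, compound-treated 24 h at 37 °C. LiveBLAzer FRET B/G read: 460 nm normalized to potassium clavulanate vs DMSO; 535 nm FRET as viability; concentration-effect curves classified.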
# CP194 = test: qHTS profiling for inhibitors of Plasmodium falciparum proliferation (AID 504749); note: nearly all actives have a fitted effect of over 60% in size; note: potency is the fitted concentration of half-maximal effect; conditions: P. falciparum in erythrocytes, SYBR Green DNA, 72 h; series mostly up to 28.7 µM
# Outline: (§1)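 P. falciparum-infected erythrocytes (0.3% parasitemia, 2.5% hematocrit final) were exposed to compounds for 72 h at 37 C in 5% CO2, then lysed with SYBR Green buffer overnight at room temperature; parasite DNA fluorescence was normalized to artemisinin and DMSO controls.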
# CP201 = test: as above; conditions: P. falciparum in erythrocytes, SYBR Green DNA, 72 h; series mostly up to 28.7 µM
# Outline: as §1
# CP211 = test: as above; conditions: P. falciparum in erythrocytes, SYBR Green DNA, 72 h; series mostly up to 28.7 µM
# Outline: as §1
# CP215 = test: as above; conditions: P. falciparum in erythrocytes, SYBR Green DNA, 72 h; series mostly up to 28.7 µM
# Outline: as §1
# CP250 = test: as above; conditions: P. falciparum in erythrocytes, SYBR Green DNA, 72 h; series mostly up to 28.7 µM
# Outline: as §1
# CP256 = test: as above; conditions: P. falciparum in erythrocytes, SYBR Green DNA, 72 h; series mostly up to 28.7 µM
# Outline: as §1
# CP262 = test: as above; conditions: P. falciparum in erythrocytes, SYBR Green DNA, 72 h; series mostly up to 28.7 µM
# Outline: as §1
# CP265 = test: as above; conditions: P. falciparum in erythrocytes, SYBR Green DNA, 72 h; series mostly up to 28.7 µM
# Outline: as §1
# CP291 = test: as above; conditions: P. falciparum in erythrocytes, SYBR Green DNA, 72 h; series mostly up to 28.7 µM
# Outline: as §1
# CP325 = test: as above; conditions: P. falciparum in erythrocytes, SYBR Green DNA, 72 h; series mostly up to 28.7 µM
# Outline: as §1
# CP335 = test: as above; conditions: P. falciparum in erythrocytes, SYBR Green DNA, 72 h; series mostly up to 28.7 µM
# Outline: as §1
# Dd2 = test: as above; conditions: P. falciparum in erythrocytes, SYBR Green DNA, 72 h; series mostly up to 28.7 µM
# Outline: as §1
# GB4 = test: as above; conditions: P. falciparum in erythrocytes, SYBR Green DNA, 72 h; series mostly up to 28.7 µM
# Outline: as §1
# PC15 = test: as above; conditions: P. falciparum in erythrocytes, SYBR Green DNA, 72 h; series mostly up to 28.7 µM
# Outline: as §1
# CP315 = test: as above; conditions: P. falciparum in erythrocytes, SYBR Green DNA, 72 h; series mostly up to 28.7 µM
# Outline: as §1
# [5] = molecular target: Cytochrome P450 3A4 (Homo sapiens) (UniProt P08684); test: qHTS Assay for Inhibitors and Substrates of Cytochrome P450 3A4 (AID 884); note: nearly all actives have a fitted effect of over 50% in size; note: potency is the fitted concentration of half-maximal effect
# Cytochrome P450 3A4 (Homo sapiens), sequence (P08684 whole entry, looked up): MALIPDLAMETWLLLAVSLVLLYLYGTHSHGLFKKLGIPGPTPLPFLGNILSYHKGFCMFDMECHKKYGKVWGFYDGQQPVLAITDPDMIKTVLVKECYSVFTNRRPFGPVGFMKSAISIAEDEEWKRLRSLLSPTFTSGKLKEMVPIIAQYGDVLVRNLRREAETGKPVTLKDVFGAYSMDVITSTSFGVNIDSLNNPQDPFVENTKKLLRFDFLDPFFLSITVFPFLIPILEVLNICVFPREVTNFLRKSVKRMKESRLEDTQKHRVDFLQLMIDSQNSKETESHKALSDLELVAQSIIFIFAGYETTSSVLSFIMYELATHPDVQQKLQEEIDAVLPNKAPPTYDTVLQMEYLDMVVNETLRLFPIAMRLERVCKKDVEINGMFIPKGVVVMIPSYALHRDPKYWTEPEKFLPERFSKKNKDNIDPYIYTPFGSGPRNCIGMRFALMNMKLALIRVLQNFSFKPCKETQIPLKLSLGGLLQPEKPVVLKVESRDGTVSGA
# Outline: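 20 nM human CYP3A4 with 25 uM Luciferin-PPXE (at KM) in 200 mM KPO4, preincubated 10 min with compound; NADPH regeneration started a 60 min RT reaction. Luciferin detected by luminescence, normalized to 57 uM ketoconazole as full inhibition.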
compound,measurement,setting,value
CN1C2CC(OC(=O)C(CO)c3ccccc3)CC1C1OC12 (stereo unspecified),outcome,[1],inactive
CC(C)C[C@H]1C(=O)N2CCCC2[C@]2(O)O[C@](NC(=O)[C@@H]3C=C4c5cccc6[nH]c(Br)c(c56)C[C@H]4N(C)C3)(C(C)C)C(=O)N12 (stereo partly specified),Potency,[2],inactive
same,outcome,[3],inactive
same,outcome,[4],inactive
same,Potency,CP194,13.5 µM (active)
same,Potency,CP201,13.5 µM (active)
same,Potency,CP211,15.1 µM (active)
same,Potency,CP215,8.49 µM (active)
same,Potency,CP250,12.6 µM (active)
same,Potency,CP256,11.2 µM (active)
same,Potency,CP262,8.49 µM (active)
same,Potency,CP265,5.62 µM (active)
same,Potency,CP291,10.7 µM (active)
same,Potency,CP325,9.53 µM (active)
same,Potency,CP335,3.79 µM (active)
same,Potency,Dd2,2.51 µM (active)
same,Potency,GB4,6.01 µM (active)
same,Potency,PC15,7.94 µM (active)
COc1ccc(CCNC[C@@H](O)c2ccc(O)cc2)cc1OC,Potency,[2],inactive
same,outcome,[3],inactive
same,outcome,[4],inactive
same,Potency,CP194,inactive
same,Potency,CP201,inactive
same,Potency,CP211,inactive
same,Potency,CP215,inactive
same,Potency,CP250,inactive
same,Potency,CP256,inactive
same,Potency,CP262,inactive
same,Potency,CP265,inactive
same,Potency,CP291,inactive
same,Potency,CP315,inactive
same,Potency,CP325,inactive
same,Potency,CP335,inactive
same,Potency,Dd2,inactive
same,Potency,GB4,inactive
same,Potency,PC15,inactive
N[C@H](Cc1ccc(O)c(O)c1)C(=O)O,Potency,CP250,inactive
same,Potency,CP256,inactive
same,Potency,CP265,inactive
COC(=O)c1c(-c2cc(OC)c(OC)c(OC)c2)c2ccc(OCc3ccccn3)cc2c(=O)n1-c1ccc(N)cc1,Potency,[5],0.398 µM (active)
COc1cc2c(cc1OC)C(c1ccccc1)CN(C)CC2 (stereo unspecified),Potency,[2],inactive
same,outcome,[3],inactive
same,outcome,[4],inactive
same,Potency,CP194,inactive
same,Potency,CP201,inactive
same,Potency,CP211,inactive
same,Potency,CP215,inactive
same,Potency,CP262,inactive
same,Potency,CP291,inactive
same,Potency,CP315,inactive
same,Potency,CP325,inactive
same,Potency,PC15,inactive
COc1cc(=O)n(C)c2c(OCC(O)C(C)(C)O)cccc12 (stereo unspecified),Potency,[5],inactive
CC(C)(C)[C@]1(O)CCN2CC3c4ccccc4CCc4cccc(c43)[C@@H]2C1 (stereo partly specified),Potency,[2],inactive
same,Potency,CP215,inactive
same,Potency,CP315,inactive
same,Potency,CP335,10.7 µM (active)
same,Potency,Dd2,10 µM (active)
same,Potency,GB4,9.53 µM (active)
CN1C[C@H](C(=O)N[C@]2(C)O[C@@]3(O)C4CCCN4C(=O)[C@H](Cc4ccccc4)N3C2=O)C[C@@H]2c3cccc4[nH]cc(c34)C[C@H]21 (stereo partly specified),Potency,CP250,11.2 µM (active)
same,Potency,CP256,7.94 µM (active)
same,Potency,CP265,5.62 µM (active)
same,Potency,Dd2,2.82 µM (active)
same,Potency,PC15,1.12 µM (active)
CCCC(=O)NCCc1c2n(c3ccc(OC)cc13)Cc1ccccc1-2,Potency,[5],2.51 µM (active)
CC(=O)NC(c1cccs1)c1cc(Br)c2cccnc2c1O (stereo unspecified),outcome,[1],inactive
